# Source: PubChem (Broad Institute)
# DENV2 CPE rescue: DENV2-induced cell death inhibition; DENV2-infected cells, cytopathic effect rescue, plate reader; CPE inhibition, % at 9.99 µM; 350,000 compounds, 1.7% hits; in the data active means CPE inhibition above about 20%, passing the limit was not always enough; tested in BHK-21 cells;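 further: 0% = median of neutral control wells and 100% = median of positive control wells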
# FGF22 binding: FGF22 (human) thermal shift binding | Q9HCT0 | recombinant FGF22 thermal shift, SYPRO orange fluorescence; percent of sucrose octasulfate shift, DMSO zero | activity (Tm shift, normalised), % at 9.99 µM | 340,000 compounds, 1.5% hits;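 active means mean Tm shift, scaled 0 neutral to 100 positive control, at about 1.3% or above, every replicate too, limit read from the data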
# AF4-AF9 inh: blocks AF4 peptide binding to human AF9; P42568; AlphaScreen, biotin-AF4 peptide binding to FLAG-AF9; inhibition, % at 10 µM; 350,000 compounds, 0.47% hits;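 active means every replicate reaching a set inhibition limit, whatever the replicate mean, cut at about 25% in these data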;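 further: 0% = plate neutral control median and 100% = total signal loss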
# Target sequence (P42568 whole entry, looked up): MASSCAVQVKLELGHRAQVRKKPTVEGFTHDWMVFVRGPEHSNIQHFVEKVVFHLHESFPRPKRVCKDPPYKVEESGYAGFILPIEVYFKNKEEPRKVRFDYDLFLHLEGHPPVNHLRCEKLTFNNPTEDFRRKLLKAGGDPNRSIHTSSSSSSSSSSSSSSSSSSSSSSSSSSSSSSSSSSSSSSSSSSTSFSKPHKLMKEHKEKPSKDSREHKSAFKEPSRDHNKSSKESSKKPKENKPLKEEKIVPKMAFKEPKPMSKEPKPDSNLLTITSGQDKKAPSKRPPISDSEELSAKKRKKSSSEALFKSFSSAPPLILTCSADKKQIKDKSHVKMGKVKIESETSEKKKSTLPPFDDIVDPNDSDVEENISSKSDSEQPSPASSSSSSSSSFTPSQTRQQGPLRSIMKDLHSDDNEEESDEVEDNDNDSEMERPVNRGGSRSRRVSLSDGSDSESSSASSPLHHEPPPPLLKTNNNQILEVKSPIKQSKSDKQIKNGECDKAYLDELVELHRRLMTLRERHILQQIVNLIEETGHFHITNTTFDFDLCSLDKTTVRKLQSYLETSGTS
# RAD52 inh: inhibitors of human RAD52 DNA annealing; recombinant RAD52 DNA annealing, FRET fluorescence; inhibition, % at 18.7 µM; 360,000 compounds, 0.46% hits;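 active means every replicate showing at least 50% inhibition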
# ERAP1 inh: ERAP1 (human) enzyme inhibition; AID 652197; inhibition, % at 10.7 µM; recombinant ERAP1, Leu-AMC fluorescence, 60 min; Q9NZ08; 340,000 compounds, 0.15% hits;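 active means mean replicate inhibition of at least 30%, or all replicates individually reaching that 30% level; inactive means mean below 30% and not every replicate reaching it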;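 further: 0% = neutral control wells and 100% = L-leucinethiol positive control wells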
# Numbers without * were called inactive; x = not tested or not shown. Rows were chosen to be rich in hits. Some 4% of all compounds tested hit in one or more screens of this group.
SMILES,DENV2 CPE rescue,FGF22 binding,AF4-AF9 inh,RAD52 inh,ERAP1 inh
CNC(=S)Nc1ccc(-c2nc3ccc(C)cc3s2)cc1,-4,22*,1,-146,-1
COc1ccc(NC(=O)N(C)C[C@@H]2Oc3ccc(NC(=O)NC4CCCCC4)cc3C(=O)N([C@@H](C)CO)C[C@@H]2C)cc1,-3,0,-6,1,1
Cc1noc(C)c1NC(=O)N(C)C[C@@H]1OCCCC[C@H](C)Oc2ccc(NC(=O)NC3CCCCC3)cc2C(=O)N([C@@H](C)CO)C[C@H]1C,44*,1.5*,-8,1,-5
CN1C(=O)c2cc(NC(=O)Nc3ccccc3)ccc2OC[C@H]2O[C@@H](CC(=O)O)CC[C@@H]21,x,x,0,x,x
CCC(=O)N1C[C@@H](C)[C@H](OC)CN(C)C(=O)c2cc(NC(=O)COC)ccc2OC[C@@H]1C,-3,0,-3,x,-5
CCNC(=S)N(Cc1ccco1)Cc1cc2cc(OCC)ccc2[nH]c1=O,2,0,1,-7,0
CN1CCN(S(=O)(=O)c2cccc(C(=O)N(C)CC(=O)Nc3ccc(F)c(F)c3F)c2)CC1,6,0,0,-12,99*
Cc1cc(NC(=O)CSc2ccc3nnc(CCNS(=O)(=O)c4ccccc4)n3n2)no1,0,44*,-1,-7,-1
CN(Cc1ccccc1)S(=O)(=O)c1cccc2nsnc12,-2,44*,0,-6,1
COc1ccccc1-c1ccc2n(c1=O)C[C@H]1[C@H](CO)[C@@H](C(=O)NC3CCC3)N(C(=O)C3CCC3)[C@@H]21,-8,0,-1,-12,0
COC(=O)c1ccc2nc(NC(=O)C(C)(C)C)sc2c1,3,43*,2,-10,0
CC(Cl)c1cc(-c2ncc(C(F)(F)F)cc2Cl)no1 (stereo not given),2,44*,-1,-9,-2
CC(C)NC(=O)N(C)C[C@@H]1Oc2ccc(NC(=O)CCC(F)(F)F)cc2C(=O)N([C@@H](C)CO)C[C@@H]1C,0,0,-5,8,-1
O=C(C1CC1)N1C[C@@H]2[C@H](c3ccccc31)[C@H](CO)N2C(=O)c1ccccc1,0,0,-2,-3,0
O=C(N/C(=C/c1cccnc1)C(=O)N1CCCCCC1)c1ccccc1,7,0,0,-2,2
C[C@H]1CN([C@@H](C)CO)C(=O)c2cc(NS(=O)(=O)c3ccc(F)cc3)ccc2O[C@@H]1CN(C)Cc1ccc(Cl)c(Cl)c1,12,0,-5,-10,-3
C[C@H](CO)N1C[C@H](C)[C@H](CN(C)Cc2ccc(C(=O)O)cc2)OCCCC[C@H](C)Oc2ccc(NC(=O)CCCN(C)C)cc2C1=O,30*,1,-2,14,-5
C[C@H](CO)N1C[C@H](C)[C@@H](CN(C)Cc2ccc(C(F)(F)F)cc2)Oc2c(NS(C)(=O)=O)cccc2C1=O,-3,x,x,9,x
COC1OCC(O)C(OC(=O)c2ccccc2)C1OC(=O)c1ccccc1 (stereo not given),-3,43*,2,-4,3
CCN(CC)Cc1c(O)c(Cl)cc2c(C)cc(=O)oc12,1,1,0,-116,66*
CCCC[C@@H](O)C1=C(COc2ccccc2)C[C@H]2C(=O)N(Cc3ccccc3)C(=O)[C@H]2[C@H]1CO,11,0,0,5,-1
CCCCNC(=O)Nc1nc2ccc(CC)cc2s1,11,0,-5,3,-1
COc1ccc(/C=N/OC(=O)Nc2ccccc2OC)cc1,8,43*,-1,-1,-1
Cc1cc(C(=O)Nc2ccc3c(c2)C(=O)N(C)[C@@H]2CC[C@@H](CC(=O)N[C@H](C)c4ccccc4)O[C@@H]2CO3)no1,-4,x,-1,-62,-5
CCC(=O)N1CC2(C1)CN(Cc1ccccc1Cl)[C@H](CO)c1c2c2ccc(OC)cc2n1C,-2,1,1,-37,0
SMILES,DENV2 CPE rescue,FGF22 binding,AF4-AF9 inh,RAD52 inh,ERAP1 inh
Cc1ccc(-n2nnnc2Sc2ccc(S(=O)(=O)NCCN(C)C)cc2[N+](=O)[O-])cc1,6,0,8,23,9
Cc1nc2ccc(C(=O)NC(C)(C)C)cn2c1N(C)C(=O)CCc1ccccc1,35*,0,3,-10,-1
CC(=O)Nc1cc(C(F)(F)F)ccc1N1CCOCC1,4,0,-8,-9,2
CCS(=O)(=O)N1CCCCN2[C@H](CO)[C@@H](c3ccc(C#CC(C)(C)O)cc3)[C@H]2C1,22*,0,0,-17,2
CCN(CC)C(=O)C1CCN(Cc2ccc(OCc3ccccc3)cc2)CC1,28*,0,0,-9,0
O=C(C[C@H]1CC[C@H]2[C@@H](COC[C@@H](O)CN2C(=O)c2ccncc2)O1)NCc1ccc(-c2ccccc2)cc1,1,x,0,2,-4
CCCNC(=O)C[C@@H]1CC[C@H]2[C@@H](COc3ccc(NC(=O)c4cccc(OC)c4)cc3C(=O)N2C)O1,46*,0,-1,-2,0
C[C@@H]1CN([C@@H](C)CO)C(=O)c2cc(NS(C)(=O)=O)ccc2O[C@@H](C)CCCCO[C@@H]1CN(C)C(=O)CCCN(C)C,x,x,1,x,x
CCCN1C[C@H](C)[C@@H](OC)CN(C)C(=O)c2ccc(NS(C)(=O)=O)cc2OC[C@H]1C,27*,0,-3,5,1
C[C@H](NC(=O)C[C@@H]1CC[C@@H]2[C@H](COC[C@@H](O)CN2C(=O)Nc2ccccc2)O1)c1ccccc1,7,0,-1,12,0
O=C(O)CC/C(=N\Nc1ccc(S(=O)(=O)N2CCOCC2)cc1[N+](=O)[O-])c1cccs1,12,0,13,5,-8
COc1ccc(S(=O)(=O)N(C)C[C@@H]2OCCCC[C@H](C)Oc3ccc(NC(=O)Nc4cccc5ccccc45)cc3C(=O)N([C@H](C)CO)C[C@@H]2C)cc1,5,0,-18,-1,-4
CO[C@@H]1CN(C)C(=O)c2cc(NC(=O)C3CCOCC3)ccc2OC[C@@H](C)N(S(=O)(=O)c2ccc(C)cc2)C[C@H]1C,-3,0,-1,-15,-2
CNC(=O)C[C@@H]1CC[C@H]2[C@@H](COc3ccc(NC(=O)c4ccc(F)c(F)c4)cc3C(=O)N2C)O1,-6,0,-4,3,0
